The list is not random: actives were taken first. Their share in the collection is about 17%.
ATXN2 expr inh – ATXN2 expression inhibition; HEK-293 ATXN2-luciferase reporter, luminescence, 24 h; Potency, µM (highest dose often 57 µM), most hits filed as inhibitors; hit rate 0.72% among 360,000; AID 1745845; further: nearly all actives have a fitted effect of over 55% in size
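qHTS (up to 57 uM final) was run with 24 h compound exposure of reporter cells at 37 °C. Each well was multiplexed: SteadyGlo luminescence measured ATXN2-luciferase expression after a fluorogenic Gly-Phe-AFC viability readout (25 uM final).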
DT40 TDP1 no CPT – qHTS for Inhibitors of human tyrosyl-DNA phosphodiesterase 1 (TDP1): qHTS in cells in absence of CPT. AID 686978, 2013. DT40 Tdp1-/- hTDP1 cells, no CPT, ATP luminescence, 48 h. hit rate 15% among 420,000. Potency, µM (highest dose often 46.2 µM), usual class: inhibitors; further: nearly all actives have a fitted effect of over 55% in size
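Chicken DT40 Tdp1-/- cells stably complemented with human TDP1 were seeded at 400 cells/well with DMSO in place of 20 nM camptothecin. After compound pinning, cells grew at least 48 hr at 37 °C; viability read by CellTiter-Glo luminescence.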
TDP1 cell CPT – growth inhibition of DT40 Tdp1-/-;hTDP1 cells with camptothecin (screen for TDP1 inhibitors) | chicken DT40 Tdp1-/-;hTDP1 cells + 20 nM CPT, ATP luminescence, 48 h | Potency, µM (highest dose often 46.2 µM), hits mostly inhibitors | hit rate 12% among 420,000 | AID 686979; further: nearly all actives have a fitted effect of over 55% in size
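Chicken DT40 Tdp1-/- cells complemented with human TDP1, 400 cells/well, exposed to compounds plus 20 nM camptothecin for at least 48 h at 37 C; viability read as ATP content by CellTiter-Glo luminescence.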
TGFb SMAD3 inh – inhibitors of TGF-b signaling. Potency, µM (titrated, usually from 46.1 µM), usual class: inhibitors. HepG2 CAGA-GFP TGF-b/SMAD3 reporter, GFP fluorescence, 18 h; TGF-beta stimulated, 500 pg/mL final. hit rate 1.2% among 410,000; further: nearly all actives have a fitted effect of over 65% in size
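Smad-responsive CAGA-GFP expression was quantified in HEPG2 cells exposed to compounds and 500 pg/mL final TGF-beta for 18 h at 37 degrees C; unstimulated wells defined full inhibition.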
HepG2 tox – kills HepG2 cells in TGF-b inhibitor counter-screen. hit rate 0.76% among 410,000. HepG2 CAGA-GFP viability, ATP luminescence, 18 h. Potency, µM (series often up to 46.1 µM), usual class: cytotoxic
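CellTiter-Glo luminescence gave cytotoxicity after 18 hours at 37 degrees C. The cells were HepG2 CAGA-GFP in 1% FBS DMEM, stimulated with 500 pg/mL TGF-beta after compound addition. %Activity was normalised to no-cell wells (complete cell-killing) and DMSO (no toxicity), and curves were fitted and classified.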
ATXN viability – cell viability loss in ATXN counter-screen. Potency, µM (titrated, usually from 56.7 µM), most hits filed as cytotoxic. S2 cells (HEK-293 line with an ATXN2-luciferase reporter) viability, CellTiter-Fluor protease fluorescence, 24 h. hit rate 0.49% among 400,000. AID 651635; further: nearly all actives have a fitted effect of over 40% in size
Each line names hits and unclear results; the compound was inactive in the other large screens. The call rests on the fitted dose curve; in most records, active means well fitted curve in the direction sought with a large enough effect; inconclusive means small, poorly fitted or top-dose-only effect, or another doubt; inactive means no such curve, though single readings can be large; an effect the other way counts as inactive or inconclusive.

COc1ccc(C2=C(C)C(=NCCCN3CCN(c4cc(Cl)ccc4C)CC3)NS2(=O)=O)cc1	DT40 TDP1 no CPT 8.2µM, TDP1 cell CPT 6.5µM, TGFb SMAD3 inh inconclusive (no result: ATXN2 expr inh, ATXN viability)
C=CCN1C(=O)c2ccc(C(=O)Nc3ccccn3)cc2C1=O	none
O=C(O)c1cc(O)c2c(c1)[C@@H]([C@H]1c3cc(C(=O)O)cc(O)c3C(=O)c3c(O[C@@H]4O[C@H](CO)[C@@H](O)[C@H](O)[C@H]4O)cccc31)c1cccc(O[C@@H]3O[C@H](CO)[C@@H](O)[C@H](O)[C@H]3O)c1C2=O	DT40 TDP1 no CPT inconclusive, TDP1 cell CPT 6.5µM, TGFb SMAD3 inh 14µM
COc1cc2c(C#CCCO)c(-c3ccsc3)oc(=O)c2cc1OC	ATXN2 expr inh inconclusive, DT40 TDP1 no CPT 8.2µM, TDP1 cell CPT inconclusive, TGFb SMAD3 inh inconclusive, ATXN viability inconclusive
Cc1ccc(OCC(=O)N2N=C(c3ccncc3)CC2(O)C(F)(F)F)cc1C (centres undefined)	DT40 TDP1 no CPT 20.6µM, TDP1 cell CPT inconclusive, TGFb SMAD3 inh inconclusive (no result: ATXN2 expr inh)
N#CC[C@H](Cc1ccccc1)N1CC[C@@H](NC(=O)OCc2ccccc2)CCC1=O	DT40 TDP1 no CPT inconclusive, TDP1 cell CPT inconclusive, TGFb SMAD3 inh inconclusive
COc1ccc2[nH]c(=O)c(CNc3cccc(C)c3)cc2c1	DT40 TDP1 no CPT 12µM, TDP1 cell CPT 13µM, ATXN viability inconclusive
CCCCNc1ncnc2oc(-c3ccco3)c(-c3ccco3)c12	DT40 TDP1 no CPT 6.31µM, TDP1 cell CPT 6.31µM, TGFb SMAD3 inh inconclusive (no result: ATXN2 expr inh, ATXN viability)
CCC(C)Nc1nnc(SCC(=O)c2c(N)n(C3CC3)c(=O)[nH]c2=O)s1 (centres undefined)	none
CCN1CCCC1CNC(=O)c1cnn(-c2nccc(-c3cc4ccccc4o3)n2)c1C (centres undefined)	DT40 TDP1 no CPT inconclusive, ATXN viability inconclusive (no result: ATXN2 expr inh, TGFb SMAD3 inh, HepG2 tox)
COc1ccc(-n2cc(-c3ccccc3)c3c(N4CCOCC4)ncnc32)cc1	DT40 TDP1 no CPT 18.4µM, TDP1 cell CPT inconclusive, TGFb SMAD3 inh inconclusive (no result: ATXN2 expr inh)
O=[N+]([O-])c1cccc2c(N3CCOCC3)ccnc12	DT40 TDP1 no CPT 14.6µM, TDP1 cell CPT inconclusive, TGFb SMAD3 inh inconclusive
CC(C)CCNC(=O)c1onc(CSc2nc3ccccc3[nH]2)c1C(=O)NCCC(C)C	DT40 TDP1 no CPT 16µM, TDP1 cell CPT inconclusive, TGFb SMAD3 inh inconclusive
CC(O)(CS(=O)(=O)Cc1ccccc1)c1ccccc1 (centres undefined)	none
O=C(OCc1cn([C@H]2C[C@H](c3ccccc3)N(CC3CCCCC3)C[C@@H]2O)nn1)c1ccccc1	ATXN2 expr inh inconclusive, DT40 TDP1 no CPT inconclusive, TDP1 cell CPT inconclusive
O=C(NC(=S)Nc1ccccc1N1CCOCC1)c1ccc(-c2ccccc2F)o1	DT40 TDP1 no CPT 23µM, TDP1 cell CPT 13µM
N#Cc1c(N)n(CCOC(=O)c2cccc([N+](=O)[O-])c2)c2nc3ccccc3nc12	DT40 TDP1 no CPT 10µM (no result: ATXN viability)
CN1CCN(c2ccc(NC(=O)c3cccs3)cc2)CC1	none
CN(C(=O)c1cccc(NC(=O)Cc2ccc([N+](=O)[O-])cc2)c1)C1CCCCC1	DT40 TDP1 no CPT 15µM, TDP1 cell CPT 21µM, TGFb SMAD3 inh inconclusive, ATXN viability inconclusive
CSc1ccccc1NC(=O)Cc1ccccc1[N+](=O)[O-]	none
COc1ccc(NC(=O)CN(c2cc(C)cc(C)c2)S(=O)(=O)c2c(C)noc2C)cc1Cl	ATXN2 expr inh inconclusive, DT40 TDP1 no CPT 23µM, TDP1 cell CPT inconclusive, ATXN viability inconclusive
Cc1cccc[n+]1CC(=O)c1ccc(NC(=O)c2ccccc2)cc1	DT40 TDP1 no CPT inconclusive, TDP1 cell CPT inconclusive (no result: ATXN2 expr inh)
O=C(COC(=O)CCc1ccc(S(=O)(=O)N2CCOCC2)cc1)NCc1ccccc1	none
CCCN1C(=O)C(Cc2nc3ccccc3c(=O)n2CC)c2cc(Br)ccc21 (centres undefined)	DT40 TDP1 no CPT 1.16µM, TDP1 cell CPT 1.16µM, TGFb SMAD3 inh 7.94µM (no result: ATXN2 expr inh, ATXN viability)
CCOC(=O)Nc1ccc(Oc2ccccc2)cc1	DT40 TDP1 no CPT inconclusive, TDP1 cell CPT inconclusive
CCOc1ccc(-c2cc(C(=O)NCc3cc(OC)cc(OC)c3)[nH]n2)c(C)c1	DT40 TDP1 no CPT inconclusive, TDP1 cell CPT 21µM
CCC(C(=O)O)n1c2ccccc2c2cn[nH]c(=O)c21 (centres undefined)	TDP1 cell CPT inconclusive
CC(C)Nc1ncnc2c1cnn2-c1ccc(Cl)cc1	DT40 TDP1 no CPT inconclusive, TDP1 cell CPT inconclusive
CC(=O)c1ccc(NC(=O)c2cccc(NC(=O)N3CCSc4ncccc43)c2)cc1	none (no result: ATXN2 expr inh, ATXN viability)

High-throughput results deposited in PubChem BioAssay by National Center for Advancing Translational Sciences (NCATS).
